Inconclusive results are not listed. Activity calls are given as the source filed them. Unless noted, calls follow the shape of the dose curve; as a rule, active = well fitted curve in the direction sought with a large enough effect in the repeat runs; inconclusive = weak or mixed curves; inactive = no such curve, though single readings can be large; an effect the other way counts as inactive or inconclusive.

A short description of test [1]: qHTS RealTime-Glo MT Cell Viability Assay in HEK293 cells - 0 hour (AID 1224880). Also: top concentration of the series differs between compounds; nearly all actives have a fitted effect of over 45% in size. The procedure, abridged: (§1)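 Kinetic, non-lysing viability readout. Seed HEK293 (600/well) with reagent, incubate 5 h at 37 C/5% CO2, pin 23 nL compound in DMSO, incubate at 37 C, read luminescence at 0, 8, 16, 24, 32, 40 h.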
In general terms: In qHTS, concentration-response curves come from the screen itself.

The nature of test [2]: A CellTox Green Cytotoxicity Assay to monitor cytotoxicity in HEK293 cells - 32 hour (AID 1224881). Also: nearly all actives have a fitted effect of over 40% in size. The procedure, abridged: (§2)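 Real-time, in one plate: 600 HEK293 cells/well with dead-cell DNA dye, pinned compound after 5 h, 37 C incubation over 40 h; viable cells give no appreciable fluorescence.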
Test [3] in a line: A CellTox Green Cytotoxicity Assay to monitor cytotoxicity in HepG2 cells - 0 hour (AID 1224882). Also: nearly all actives have a fitted effect of over 35% in size. The method, boiled down:
(§3)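 Cytotoxicity was tracked as dead-cell DNA fluorescence in HepG2 cells treated with test compounds at 37 C; each time-point value comes from one kinetic series spanning 0, 8, 16, 24, 32 and 40 h.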

Test [4] can be described thus: A CellTox Green Cytotoxicity Assay to monitor cytotoxicity in HEK293 cells - 8 hour (AID 1224884). Also: nearly all actives have a fitted effect of over 35% in size. The procedure, abridged: as §2
A short description of test [5]: qHTS RealTime-Glo MT Cell Viability Assay in HepG2 cells - 16 hour (AID 1224885). Also: nearly all actives have a fitted effect of over 50% in size. The method, boiled down: (§4)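 Real-time, nonlytic viability: 600 HepG2 cells/well mixed with NanoLuc enzyme plus prosubstrate; 5 h settle, compound (DMSO) added by pintool; luminescence monitored over 40 h at 37 C.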
Test [6] in a line: qHTS RealTime-Glo MT Cell Viability Assay in HEK293 cells - 24 hour (AID 1224886). Also: top concentration of the series differs between compounds; nearly all actives have a fitted effect of over 50% in size. The method, boiled down:
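Cells + reagent dispensed (600 cells/well, HEK293) → 5 h at 37 C/5% CO2 → 23 nL compound in DMSO pinned → 40 h at 37 C → luminescence read at 0, 8, 16, 24, 32, 40 h.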

Test [7] can be described thus: qHTS RealTime-Glo MT Cell Viability Assay in HEK293 cells - 8 hour (AID 1224887). Also: top concentration of the series differs between compounds; nearly all actives have a fitted effect of over 50% in size. The method, boiled down: as §1
A short description of test [8]: A CellTox Green Cytotoxicity Assay to monitor cytotoxicity in HEK293 cells - 16 hour (AID 1224888). Also: nearly all actives have a fitted effect of over 35% in size. The procedure, abridged: as §2
Test [9] can be described thus: qHTS RealTime-Glo MT Cell Viability Assay in HepG2 cells - 0 hour (AID 1224889). Also: nearly all actives have a fitted effect of over 50% in size. The method, boiled down: as §4
The nature of test [10]: qHTS assay to identify small molecule antagonists of the estrogen receptor alpha (ER-alpha) signaling pathway using the BG1 cell line in the presence of 0.1 nM 17-beta-estradiol - cell viability counter screen (AID 1259241). Also: nearly all actives have a fitted effect of over 40% in size. The procedure, abridged: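 Cytotoxicity counter-screen: live-cell protease activity measured by fluorescence (30 min reagent step) in the same wells. Cells were VM7Luc4E2 with endogenous ER-alpha and ERE-driven luciferase, treated 22 hr at 37C alongside 0.1 nM 17beta-estradiol final.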

Test [11] is described as follows: qHTS assay to identify small molecule antagonists of the androgen receptor (AR) signaling pathway using the MDA cell line in the presence of 0.5 nM R1881 - cell viability counter screen (AID 1259242). Also: nearly all actives have a fitted effect of over 45% in size. The procedure, abridged: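 Cells seeded at 3,000/well and allowed 5 hr at 37C, 0% CO2 before compound transfer and R1881 (0.5 nM final) addition; 16 hr later, live-cell protease fluorescence indicated cytotoxicity.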

Test [12] can be described thus: qHTS assay to identify small molecule HDAC inhibitors (AID 1259364). Also: potency is read from the fitted curve at half-maximal effect.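 Also: wild-type HCT-116 cells with endogenous class I/II HDAC activity; nearly all actives have a fitted effect of over 45% in size.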 The method, boiled down: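 HCT-116 wt cells, 1,500/well, overnight attach. Compounds (DMSO) 2 h, 37 °C. HDAC-Glo I/II, 30 min RT. Luminescence.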
The nature of test [13]: qHTS assay to identify small molecule HDAC inhibitors - cell viability counter screen (AID 1259365). The method, boiled down:
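CellTiter-Glo luminescence (30 min, room temperature) reported viability after a 2 h compound exposure at 37 C. Cells: wild-type HCT-116, 1,500 per well, seeded the night before.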

Test [14] is described as follows: qHTS assay to identify small molecule agonists of the sonic hedgehog signaling (Shh) pathway - cell viability counter screen (AID 1259366). Also: nearly all actives have a fitted effect of over 50% in size. The method, boiled down: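 Cytotoxicity counter screen: CellTiter-Fluor reagent added after 23 h compound exposure, then 1 h at 37C and fluorescence read. Cells were 3T3 Gli1-Luc, seeded 2,000 per well and dosed 4 h post-plating.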

A short description of test [15]: qHTS assay to identify small molecule antagonists of the sonic hedgehog signaling (Shh) pathway - cell viability counter screen (AID 1259367). Also: nearly all actives have a fitted effect of over 55% in size. The procedure, abridged:
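CellTiter-Fluor signal in conditioned medium-stimulated 3T3 Gli1-Luc cells, 23 hr compound exposure, 37C.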

Test [16] can be described thus: A CellTox Green Cytotoxicity Assay to monitor cytotoxicity in HepG2 cells - 8 hour (AID 1224890). Also: nearly all actives have a fitted effect of over 45% in size. The method, boiled down: as §3
The target of test [17] is Estrogen receptor (Homo sapiens) (UniProt P03372). The test can be described thus: qHTS assay to identify small molecule antagonists of the estrogen receptor alpha (ER-alpha) signaling pathway using the BG1 cell line in the presence of 0.1 nM 17-beta-estradiol (AID 1259244). Also: nearly all actives have a fitted effect of over 50% in size. Also: potency is read from the fitted curve at half-maximal effect. The method, boiled down: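 Luciferase signal from VM7Luc4E2 ERE-reporter cells, co-dosed with test compound and 0.1 nM final 17beta-estradiol for 22 h, read with ONE-Glo.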

Test [18] in a line: qHTS assay to identify small molecule phospholipidosis (PLD) inducers (AID 1259344; active = well fitted curve in the direction sought with a large enough effect; an effect the other way counts as inactive or inconclusive). The procedure, abridged: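 Accumulated phospholipid, stained red by LipidTOX during 24 h compound treatment of HepG2 cells at 37 C, is quantified from images as pit number and intensity, normalised per cell using Hoechst-stained nuclei.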
The target of test [19] is Androgen receptor (Homo sapiens) (UniProt P10275). The test is described as follows: qHTS assay to identify small molecule antagonists of the androgen receptor (AR) signaling pathway using the MDA cell line in the presence of 0.5 nM R1881 (AID 1259243). Also: nearly all actives have a fitted effect of over 50% in size. Also: potency is read from the fitted curve at half-maximal effect. The procedure, abridged:
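Luminescence from an AR/GR-responsive MMTV-luciferase construct in MDA-kb2 breast carcinoma cells, read 30 min after ONE-Glo, following 16 hr co-treatment with compounds and 0.5 nM R1881.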

Test [20] is described as follows: A CellTox Green Cytotoxicity Assay to monitor cytotoxicity in HepG2 cells - 32 hour (AID 1224883). Also: nearly all actives have a fitted effect of over 50% in size. The method, boiled down:
as §3

Estrogen receptor (Homo sapiens), sequence (P03372 whole entry, looked up): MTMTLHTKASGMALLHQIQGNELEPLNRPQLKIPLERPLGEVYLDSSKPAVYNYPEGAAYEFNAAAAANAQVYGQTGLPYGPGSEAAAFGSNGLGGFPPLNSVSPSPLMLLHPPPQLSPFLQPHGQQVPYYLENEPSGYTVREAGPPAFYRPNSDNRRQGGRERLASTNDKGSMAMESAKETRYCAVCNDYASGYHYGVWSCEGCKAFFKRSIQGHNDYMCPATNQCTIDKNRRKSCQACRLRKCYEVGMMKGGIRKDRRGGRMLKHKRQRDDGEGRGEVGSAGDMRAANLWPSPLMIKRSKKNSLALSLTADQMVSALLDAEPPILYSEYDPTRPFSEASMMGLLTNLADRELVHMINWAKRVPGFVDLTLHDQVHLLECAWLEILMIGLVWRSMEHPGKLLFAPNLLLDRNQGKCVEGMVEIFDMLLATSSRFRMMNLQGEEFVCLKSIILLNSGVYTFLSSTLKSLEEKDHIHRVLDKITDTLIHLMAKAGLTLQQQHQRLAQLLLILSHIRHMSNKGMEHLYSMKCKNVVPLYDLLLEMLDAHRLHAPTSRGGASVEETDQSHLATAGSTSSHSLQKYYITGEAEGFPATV
Androgen receptor (Homo sapiens), sequence (P10275 whole entry, looked up): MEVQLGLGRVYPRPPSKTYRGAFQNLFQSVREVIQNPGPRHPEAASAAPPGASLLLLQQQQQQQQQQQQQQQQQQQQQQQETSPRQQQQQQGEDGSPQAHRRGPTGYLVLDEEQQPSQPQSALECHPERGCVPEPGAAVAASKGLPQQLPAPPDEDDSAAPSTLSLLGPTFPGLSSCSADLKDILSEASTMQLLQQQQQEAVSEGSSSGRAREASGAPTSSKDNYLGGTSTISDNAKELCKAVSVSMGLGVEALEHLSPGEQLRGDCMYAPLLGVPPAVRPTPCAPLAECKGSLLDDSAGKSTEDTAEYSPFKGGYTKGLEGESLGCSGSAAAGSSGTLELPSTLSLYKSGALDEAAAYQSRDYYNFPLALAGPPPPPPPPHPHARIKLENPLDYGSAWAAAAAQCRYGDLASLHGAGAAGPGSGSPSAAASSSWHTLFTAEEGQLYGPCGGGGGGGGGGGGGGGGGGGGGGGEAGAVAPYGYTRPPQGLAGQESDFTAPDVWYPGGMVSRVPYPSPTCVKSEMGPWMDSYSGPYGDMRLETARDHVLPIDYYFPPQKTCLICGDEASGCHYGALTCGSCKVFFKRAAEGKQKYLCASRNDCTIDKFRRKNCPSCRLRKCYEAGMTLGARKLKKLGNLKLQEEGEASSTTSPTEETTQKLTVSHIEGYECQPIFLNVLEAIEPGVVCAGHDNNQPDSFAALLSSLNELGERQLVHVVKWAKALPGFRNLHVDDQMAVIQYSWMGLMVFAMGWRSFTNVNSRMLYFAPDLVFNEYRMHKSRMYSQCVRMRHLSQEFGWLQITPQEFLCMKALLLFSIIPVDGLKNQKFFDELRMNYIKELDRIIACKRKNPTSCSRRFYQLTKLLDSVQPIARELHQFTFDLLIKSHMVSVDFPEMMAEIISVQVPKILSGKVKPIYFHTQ

`CC(C)C(C)(N)C#N` (stereo unspecified): the result in test [1], in [3], in test [9], in [10] and in test [13] was inactive. The Potency entry in [2], in [4], in test [5], in test [6], in test [7] and in test [8] was “inactive” each time. For the same compound, the Potency entry in test [11], in [12], in [14] and in test [15] was “inactive” each time.
As for `NNCc1ccccc1`, the outcome in test [1], in [3], in test [9], in test [10] and in [13] was inactive. Further, the Potency entry in [2], in test [4], in test [5], in [7], in test [16] and in [11] was “inactive” throughout. Besides, the Potency entry in test [17], in [14] and in [15] was “inactive” throughout.
Take `NC(=O)OCCCc1ccccc1`: the outcome in [1], in test [3], in test [9], in test [10] and in [13] was inactive. Also, the Potency result in test [2], in test [4], in [5], in [6], in [7] and in test [8] was “inactive” throughout. The Potency result in test [16], in test [11], in test [17], in test [18], in [12] and in [15] was “inactive” in each case.
With `O=c1[nH]oc2c1CCNC2`, the outcome in [1], in [3], in [9], in test [10] and in test [13] was inactive. Also, the Potency entry in [2], in [4], in test [5], in test [6], in test [7] and in [8] was “inactive” throughout. Also, the Potency entry in [16], in test [11], in [17], in test [18], in test [14] and in test [15] was “inactive” each time.
With `C[C@H](CN1CCOCC1)C(C(=O)N1CCCC1)(c1ccccc1)c1ccccc1`, the compound was classed as inactive in test [1], in test [3], in [9], in test [10] and in test [13]. In addition, the Potency result in [2], in test [4], in [5], in test [7], in test [8] and in test [16] was “inactive” in each case. Also, the Potency result in [11], in test [17], in [18] and in [12] was “inactive” in each case.
In the case of `CCOC1Oc2ccc(OS(C)(=O)=O)cc2C1(C)C` (stereo unspecified), the call in test [1], in test [3], in test [9], in test [10] and in test [13] was inactive. Moreover, the Potency result in test [2], in test [4], in test [5], in test [7], in test [16] and in test [11] was “inactive” in each case. In addition, the Potency entry in test [12] and in test [14] was “inactive” throughout. The Potency is 60.6 µM (active) in test [19] and 54 µM (active) in test [17].
As for `CC(C)N(Cc1ccccc1)C(=O)C(C)(C)C`, the result in test [1], in [3], in test [9], in [10] and in test [13] was inactive. Further, the Potency result in [2], in test [4], in test [5], in test [6], in test [7] and in [8] was “inactive” throughout. The Potency result in [16], in test [11], in test [19], in [12] and in [14] was “inactive” each time.
Turning to `CON(C)C(=O)Nc1ccc(Br)c(Cl)c1`, the result in [1], in [3], in test [9], in [10] and in test [13] was inactive. For the same compound, the Potency entry in test [2], in [4], in [5], in test [7], in [16] and in [11] was “inactive” throughout. Also, the Potency entry in test [14] and in test [15] was “inactive” throughout. For the same compound, in [12], the Potency was 27.3 µM (active).
For `CCN[C@H](C)Cc1cccc(C(F)(F)F)c1`, the compound was classed as inactive in test [1], in test [3], in [9], in test [10] and in test [13]. Besides, the Potency entry in test [2], in test [20], in test [5], in test [6], in test [7] and in [8] was “inactive” in each case. Also, the Potency entry in [16], in test [11], in test [17], in test [18], in [12] and in [14] was “inactive” each time. Also, the Potency entry in test [15] is “inactive”.

(Values after PubChem BioAssay (Tox21).)
